Wnt bcat act – Wnt/beta-catenin pathway activators, primary screen, cell-based, plate reader, single point; Wnt/beta-catenin reporter cell assay, activator; activation, % at 9.35 µM; 1.2% of 300,000 active; AID 743398, 2014; in the data active means activation above about 30%, passing the limit was not always enough; inconclusive means no clear call, values can overlap the other calls;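 further: 0% = neutral control wells and 100% = positive control wells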
FXN GAA850 act – FXN promoter activators, primary screen, cell-based, luciferase luminescence, HEK293 lucGAA850; HEK293 lucGAA850 FXN promoter luciferase reporter, 24 h; percent of 10 µM SAHA response; 0.56% of 360,000 active; activation, % at 6 µM;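 active means activation above the average of all compounds screened plus 3 SD, cutoff fixed separately per campaign, cut at about 7.5% in these data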;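 further: 0% = DMSO wells and 100% = 10 µM SAHA wells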
C2C12 statin – suppressors of statin myotoxicity in C2C12 myotubes, primary screen, cell-based, single point, plate reader. C2C12 myotubes + simvastatin, ATP luminescence, 48 h; scaled: DMSO 0, geranylgeraniol control 100. rescue of ATP level, % at 7.49 µM. 0.78% of 330,000 active. AID 602340, 2012;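 active means mean ATP rescue above about 67%, or every replicate alone reaching that limit, limit read from the data, passing the limit was not always enough; inconclusive means no clear call, values can overlap the other calls; inactive means mean under the limit and some replicate under it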;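 further: myotubes were challenged with 10 µM simvastatin during compound exposure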
esBAF inh – Bmi1 luciferase reporter increase in mESCs, primary screen, esBAF inhibitor project, mouse ES cells, Bmi1 luciferase knock-in, single point; 24 h; 100% = twice the neutral-well signal; AID 602393, 2012; reporter increase, % at 12.5 µM; 2% of 350,000 active; in the data active means activation above about 40%; inconclusive means no clear call, values can overlap the other calls;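 further: 0% = median of the plate's neutral control wells and 100% = double that signal; a rise in the Bmi1 reporter signal indicates esBAF inhibition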
MITF act – activators of MITF-driven TRPM1 promoter reporter, primary screen, cell-based, SK-MEL-5, luciferase, single point; activation, % at 12.5 µM; AID 588334, 2011; 0.75% of 300,000 active; SK-MEL-5 TRPM1-promoter luciferase, 24 h; % of positive control, neutral wells = 0;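 active means mean activation of at least 80% with every replicate also reaching 80%; inconclusive means mean reaches 80% but some replicate falls short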;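 further: 0% = neutral control wells and 100% = parthenolide positive control wells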
Ring1 derepress – Ring1 mRNA increase in mouse ESCs, confirmation, esBAF inhibitor project, cell-based, mouse ESC, RT-qPCR, cherry-pick; shares compounds with esBAF inh; mouse ESC E14, Ring1 mRNA RT-qPCR fold change; fold change at 33 µM; 550 tested, under 10 active;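 active means Ring1 gene expression raised more than 2-fold over untreated cells in both replicates at either tested dose; inconclusive means only one replicate above 2-fold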;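 further: Ring1 transcript normalised to actin housekeeping signal by TaqMan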
esBAF Fgf4 qPCR – Fgf4 mRNA decrease in mouse ESCs, confirmation, esBAF inhibitor project, cell-based, mouse ESC, RT-qPCR, cherry-pick; 4% of 550 active; shares compounds with esBAF inh; mouse ESC E14, Fgf4 mRNA qPCR fold change; hits give low values; Fgf4 expression fold change at 33 µM;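 active means Fgf4 expression under 0.8 fold of control in both repeat measurements at one or both tested doses; inconclusive means under 0.8 fold in just a single repeat measurement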;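 further: Fgf4 transcript normalised to actin in duplex TaqMan qPCR; cells exposed to compound for 24 h before lysis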
esBAF Bmi1 qPCR – esBAF inhibition via Bmi1 de-repression, confirmation, cell-based, RT-qPCR, mouse ESC, single point, cherry-pick; shares compounds with esBAF inh; mouse ESE14 ES cells, Bmi1 mRNA qPCR fold; hits give high values; fold change at 33 µM; 550 tested, under 10 active; AID 743180, 2013;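 active means Bmi1 expression fold change above 6 at either tested concentration, seen in replicate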;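 further: higher fold means more Bmi1 de-repression and stronger esBAF inhibition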
A549 tox SP – A549 cell cytotoxicity, cytotoxicity control, plate reader, single point, cherry-pick | shares compounds with esBAF inh | cell viability change % (negative = cytotoxic), % at 25 µM, hits read low | 550 tested, under 10 active | AID 743188, 2013; call rule not given here
HepG2 cytotox SP – HepG2 cell cytotoxicity, cytotoxicity control, plate reader, single point, cherry-pick. activity change, negative = inhibition, % at 25 µM. 4% of 550 active. hits give low values. shares compounds with esBAF inh. AID 743189, 2013; in the data active means activity change below about -50%
HEK293 tox SP – HEK293 cell cytotoxicity, cytotoxicity control, plate reader, single point, cherry-pick; shares compounds with esBAF inh; activity change, negative = inhibition, % at 25 µM, hits read low; 3% of 550 active; in the data active means activity change below about -38%, passing the limit was not always enough
Starred values were filed as active, the others as inactive. A selection: hits, their analogues and other compounds. The true share with any hit is near 3.3%.

For C[C@@H]1CN([C@@H](C)CO)S(=O)(=O)c2ccc(C#Cc3ccccc3)cc2O[C@H]1CN(C)C the results were C2C12 statin -30 and esBAF inh -5.
Screening COC(=O)N1CCCC(c2cc(C(=O)Nc3ccccc3Cl)no2)C1 (stereo not given) returned Wnt bcat act -4, FXN GAA850 act 4, C2C12 statin 11, esBAF inh 73*, Ring1 derepress 0.94, esBAF Fgf4 qPCR 0.9, esBAF Bmi1 qPCR 1.4, A549 tox SP -1, HepG2 cytotox SP -30 and HEK293 tox SP -12.
`COc1ccc(CNC(=O)c2ccc(N3CCCC3=O)cc2)cc1` gave Wnt bcat act 24, FXN GAA850 act 7, C2C12 statin 7, esBAF inh 24 and MITF act 34.
Cc1c(C(=O)Nc2ccc3c(c2)OCCO3)sc2nc(-c3ccccc3)cn12 was read as Wnt bcat act 26, FXN GAA850 act -2, C2C12 statin -28, esBAF inh 15 and MITF act -36.
`O=c1sc(N2CCN(c3ccc(F)cc3)CC2)nc2ccsc12` gave Wnt bcat act 26, FXN GAA850 act 5, C2C12 statin -2, esBAF inh 62*, Ring1 derepress 1.3, esBAF Fgf4 qPCR 0.94, esBAF Bmi1 qPCR 1.6, A549 tox SP 3, HepG2 cytotox SP -13 and HEK293 tox SP -9.
Screening COc1ccc(-n2nc(C(=O)NCC(=O)N3CCN(c4ccccc4F)CC3)c3ccccc3c2=O)cc1 returned Wnt bcat act 15, FXN GAA850 act 3, C2C12 statin -14, esBAF inh 40, MITF act inconclusive, Ring1 derepress 1.2, esBAF Fgf4 qPCR inconclusive, esBAF Bmi1 qPCR 1.6, A549 tox SP -6, HepG2 cytotox SP -66* and HEK293 tox SP -10.
Screening CC1CCCN(C(=O)CNC(=O)c2sc3ccccc3c2Cl)C1 (stereo not given) returned Wnt bcat act 24, FXN GAA850 act 6, C2C12 statin -32, esBAF inh 82*, MITF act 126*, Ring1 derepress 0.95, esBAF Fgf4 qPCR 1, esBAF Bmi1 qPCR 1.3, A549 tox SP 0, HepG2 cytotox SP 2 and HEK293 tox SP -7.
O=C(NC1CCCCC1)c1ccc2ccccc2c1O was read as Wnt bcat act 0, FXN GAA850 act -5, C2C12 statin -7, esBAF inh 83*, Ring1 derepress 1.1, esBAF Fgf4 qPCR 0.73*, esBAF Bmi1 qPCR 1.9, A549 tox SP -13, HepG2 cytotox SP 9 and HEK293 tox SP -50*.
For CC(C)(O)c1cc2ccc(C#Cc3ccsc3)cc2c(=O)o1 the results were Wnt bcat act 29, FXN GAA850 act 3, C2C12 statin 2, esBAF inh 71*, MITF act 76, Ring1 derepress 1.3, esBAF Fgf4 qPCR 0.84, esBAF Bmi1 qPCR 2.3, A549 tox SP -3, HepG2 cytotox SP -19 and HEK293 tox SP -11.
For C[C@H]1CN([C@@H](C)CO)C(=O)Cc2cc(NC(=O)c3ccncc3)ccc2O[C@H]1CN(C)CC1CC1 the results were C2C12 statin -17 and esBAF inh -2.

Source: PubChem
